From PubChem
Tau fibril FP: inhibitors of human tau fibril formation; K18 P301L tau heparin fibrillization, Alexa594 FP, 6 h; Potency, µM (titrated, usually from 57.7 µM), for the others: top-dose activity, negative = inhibition, actives largely listed as inhibitors; actives 0.39% (n = 280,000); AID 1468; also: nearly all actives have a fitted effect of over 55% in size
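Heparin (20 uM) drove fibril formation of recombinant tau K18 P301L, 15 uM unlabeled with 0.24 uM Alexa 594 label, for 6 hr at 37 C in 100 mM sodium acetate pH 7. Fluorescence polarization (555/632 nm) read 1 hr after 30 uM ThT.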
ALDH1A1 block: inhibitors of human aldehyde dehydrogenase 1A1 | P00352 | Purified ALDH1A1, NADH fluorescence, propionaldehyde substrate | Potency, µM (series often up to 75.3 µM), for inactives: top-dose activity, negative = inhibition, hits mostly inhibitors | actives 7.3% (n = 220,000); active = well fitted inhibition curve with a large enough effect, not every such curve was filed as active; inconclusive = small, poorly fitted or top-dose-only effect, or another doubt; inactive = no such curve, though single readings can be large or run the other way;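 also: plate controls were no enzyme wells and a reference inhibitor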
HPGD block: blocks human HPGD enzyme activity; AID 894; Potency, µM, without a hit: at the highest dose activity change, negative = inhibition, most hits filed as inhibitors; actives 4.3% (n = 150,000); purified HPGD, NADH fluorescence kinetic, PGE2 substrate; active = well fitted inhibition curve with a large enough effect, not every such curve was filed as active; inconclusive = small, poorly fitted or top-dose-only effect, or another doubt; inactive = no such curve, though single readings can be large or run the other way
Target sequence (P15428 whole entry, looked up): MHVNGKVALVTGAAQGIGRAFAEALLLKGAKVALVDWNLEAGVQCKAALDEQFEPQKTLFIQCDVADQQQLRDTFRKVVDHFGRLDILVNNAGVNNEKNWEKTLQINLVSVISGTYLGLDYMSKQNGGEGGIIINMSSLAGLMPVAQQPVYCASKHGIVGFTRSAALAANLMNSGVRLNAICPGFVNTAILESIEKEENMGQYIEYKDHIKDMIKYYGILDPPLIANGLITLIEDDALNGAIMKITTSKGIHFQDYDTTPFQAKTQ
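20 nM HPGD preincubated 15 min at room temperature with compound in 50 mM Tris-HCl pH 8, 0.01% Tween 20. Started with 1 mM NAD+ and 30 uM prostaglandin E2; NADH fluorescence (360/450 nm) read 5 times over 30-s intervals, last minus first.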
Tau fluor cs: counter-screen for tau fibril formation inhibitors | tau K18 P301L Alexa594 fluorescence, heparin fibrillization | Potency, µM (top dose mostly 57.7 µM), without a hit: at the top dose activity change, negative = decrease | actives 0.93% (n = 280,000) | AID 1463; also: nearly all actives have a fitted effect of over 55% in size
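Human tau K18 P301L (15 uM unlabeled, 0.24 uM Alexa 594-labeled) in 100 mM sodium acetate pH 7 with 20 uM heparin, 6 hr at 37 C. ThT 30 uM added, 1 hr ambient; Alexa 594 FP and total fluorescence read at 555/632 nm.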
Tau fibril ThT: tau fibrillization inhibition (ThT binding) | actives 2.1% (n = 270,000) | AID 1460 | Potency, µM (titrated, usually from 57.4 µM), for the others: top-dose activity, negative = inhibition, most hits filed as inhibitors | recombinant tau K18 P301L (four-repeat tau fragment), heparin-induced fibrillization, ThT fluorescence | P10636; also: nearly all actives have a fitted effect of over 55% in size
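Heparin-induced (20 uM) aggregation of recombinant human K18 P301L tau, 15 uM unlabeled with 0.24 uM labeled, pH 7 acetate buffer, 6 hr at 37 C with compound. Fibrils quantified by 30 uM ThT fluorescence after 1 hr ambient incubation.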
NPSR antag: blocks cAMP signaling of the human neuropeptide S receptor. actives 1% (n = 220,000). CHO-NPSR cells, cAMP TR-FRET, antagonist mode. AID 1461. Potency, µM (series often up to 38.3 µM), for inactives: at the top dose activity change, negative = inhibition, actives largely listed as inhibitors; also: nearly all actives have a fitted effect of over 50% in size
Target sequence (Q6W5P4 whole entry, looked up): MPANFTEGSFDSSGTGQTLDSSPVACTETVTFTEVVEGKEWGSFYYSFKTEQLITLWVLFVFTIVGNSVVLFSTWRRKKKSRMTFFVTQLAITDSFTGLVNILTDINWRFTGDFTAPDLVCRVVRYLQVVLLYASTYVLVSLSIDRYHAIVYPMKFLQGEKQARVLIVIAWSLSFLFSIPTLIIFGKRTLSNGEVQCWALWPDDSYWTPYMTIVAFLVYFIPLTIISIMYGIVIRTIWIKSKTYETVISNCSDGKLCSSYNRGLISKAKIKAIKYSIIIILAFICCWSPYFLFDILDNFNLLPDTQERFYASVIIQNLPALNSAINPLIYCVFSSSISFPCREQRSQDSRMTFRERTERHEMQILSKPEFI
Starred values were filed as active, the others as inactive; [ ] = dose if it differs, or a comment. Shown are actives, neighbours in structure and some others; about 9.5% of the full set was active somewhere. Unless noted, calls follow the shape of the dose curve; as a rule, active = well fitted curve in the direction sought with a large enough effect; inconclusive = small, poorly fitted or top-dose-only effect, or another doubt; inactive = no such curve, though single readings can be large; an effect the other way counts as inactive or inconclusive. Unless noted, % is scaled to controls: 0 for no effect and ±100 for the full control effect; potency is read from the fitted curve at half-maximal effect.

What do the screens show for `CCOC(=O)c1nc(C)sc1-c1ccnn1S(=O)(=O)c1ccc(C)cc1`?
Tau fibril FP: -1%; ALDH1A1 block: 3.2µM*; Tau fluor cs: -5%; Tau fibril ThT: 8%; NPSR antag: 51%

How did Cc1cccc(C(=O)NC(=O)Nc2ccc(-c3cc(C(F)(F)F)nn3-c3ccccc3)cc2)c1 do in these assays?
Tau fibril FP: -3%; Tau fluor cs: 5%; Tau fibril ThT: inconclusive

Results for CCOc1ccc(OCC)c(S(=O)(=O)NCc2ccccn2)c1 ?
Tau fibril FP: -12%; ALDH1A1 block: inconclusive; HPGD block: -5%; Tau fluor cs: -8%; Tau fibril ThT: -1%; NPSR antag: -3%[46.1 µM]

How did Cc1ccc(C)c(NC(=O)C2CCN(c3nn4c(=O)cc(C)nc4s3)CC2)c1 do in these assays?
Tau fibril FP: 2%; Tau fluor cs: -4%; Tau fibril ThT: -10%

How did COc1ccc(S(=O)(=O)NCCSCc2ccco2)cc1Cl do in these assays?
Tau fibril FP: -3%; ALDH1A1 block: 20µM*; HPGD block: 0%; Tau fluor cs: -15%; Tau fibril ThT: -14%; NPSR antag: -20%[46.1 µM]

How did CCC(OC(=O)CN1C(=O)C(=O)c2ccccc21)C(=O)Nc1ccc(S(N)(=O)=O)cc1 (stereo unspecified) do in these assays?
Tau fibril FP: -2%; ALDH1A1 block: 0.089µM*; Tau fluor cs: -4%; Tau fibril ThT: -15%; NPSR antag: 5%

How did COc1cc(-n2nnnc2SC)c(OC)cc1Cl do in these assays?
Tau fibril FP: 0%; ALDH1A1 block: -8%; Tau fluor cs: -2%; Tau fibril ThT: -6%; NPSR antag: 3%

Results for COC(=O)C1=C(C)NC(=O)/C1=C\N(C)C ?
Tau fibril FP: inconclusive; ALDH1A1 block: inconclusive; Tau fluor cs: -12%; Tau fibril ThT: inconclusive; NPSR antag: 7%

What do the screens show for `CNc1sc(C(=O)c2ccc(F)cc2)c(N)c1-c1nc2ccccc2s1`?
Tau fibril FP: -1%; ALDH1A1 block: -7%; HPGD block: inconclusive; Tau fluor cs: inconclusive; Tau fibril ThT: 16µM*; NPSR antag: inconclusive

How did O=c1cc(CSc2nnc(-c3cccs3)n2Cc2ccccc2)nc2sc3ccccc3n12 do in these assays?
Tau fibril FP: 6%; ALDH1A1 block: 7.9µM*; HPGD block: -6%; Tau fluor cs: -13%; Tau fibril ThT: inconclusive; NPSR antag: -18%[46.1 µM]

How did CCNC(=O)c1ccc(C2SCC(=O)N2CCc2ccccc2)cc1 (stereo unspecified) do in these assays?
Tau fibril FP: 6%; ALDH1A1 block: -4%; HPGD block: 22µM*; Tau fluor cs: -2%; Tau fibril ThT: -6%; NPSR antag: 0%

What do the screens show for `COc1ccc2cc3cc(C(=O)NCc4ccco4)oc3nc2c1`?
Tau fibril FP: -3%; ALDH1A1 block: inconclusive; HPGD block: inconclusive; Tau fluor cs: -12%; Tau fibril ThT: -14%; NPSR antag: -22%[46.1 µM]

Results for CCn1cc(C(=O)NCc2ccccn2)c(=O)c2cc(S(=O)(=O)N3CCCCC3)ccc21 ?
Tau fibril FP: -6%; ALDH1A1 block: 11µM*; HPGD block: inconclusive; Tau fluor cs: 4%; Tau fibril ThT: 4%; NPSR antag: -9%[46.1 µM]

Results for CCOc1ccc(CNC(=O)C2CCN(c3nc4ccccc4nc3C(F)(F)F)CC2)cc1OC ?
Tau fibril FP: -6%; Tau fluor cs: -4%; Tau fibril ThT: -6%

How did O=C(NCCCN1CCOCC1)C(=O)N/N=C/c1ccc2c(c1)OCO2 do in these assays?
Tau fibril FP: 2%; ALDH1A1 block: -1%; Tau fluor cs: 7%; Tau fibril ThT: 2%; NPSR antag: 9%

What do the screens show for `COCCN(C(=O)C(F)(F)F)C(C(=O)NC1CCCCC1)c1ccco1` (stereo unspecified)?
Tau fibril FP: 4%; ALDH1A1 block: 4.7µM*; HPGD block: -11%; Tau fluor cs: -15%; Tau fibril ThT: -15%; NPSR antag: -5%[46.1 µM]

What do the screens show for `CN1/C(=C/C(=O)CSc2ccccc2C(=O)O)C(C)(C)c2ccccc21`?
Tau fibril FP: 4%; Tau fluor cs: inconclusive; Tau fibril ThT: inconclusive; NPSR antag: -53%

What do the screens show for `CCOC(=O)c1c(NC(=O)CS(=O)(=O)c2cn(CC)c3ccccc23)sc2c1CCCCC2`?
Tau fibril FP: -3%; ALDH1A1 block: 10µM*; HPGD block: -10%; Tau fluor cs: -25%; Tau fibril ThT: -14%; NPSR antag: -16%

Results for Cc1nc2cnc(Oc3ccccc3)nc2n(-c2ccccc2)c1=O ?
ALDH1A1 block: 22µM*; HPGD block: -10%

How did Oc1ccc(NCc2ccccc2OCc2ccccc2Cl)cc1 do in these assays?
Tau fibril FP: -15%; Tau fluor cs: 16µM*[quencher]; Tau fibril ThT: 28µM*

How did Cc1nnc(SCc2nc3sc(C(=O)O)c(C)c3c(=O)[nH]2)s1 do in these assays?
Tau fibril FP: -1%; ALDH1A1 block: 20µM*; Tau fluor cs: -2%; Tau fibril ThT: inconclusive; NPSR antag: -16%

What do the screens show for `Nc1c(C(=O)Nc2ccc(F)cc2)sc2nc(-c3ccco3)ccc12`?
Tau fibril FP: 2%; ALDH1A1 block: inconclusive; HPGD block: inconclusive; Tau fluor cs: inconclusive; Tau fibril ThT: 6.3µM*; NPSR antag: 10%[46.1 µM]

How did COc1ccc(CCNC(=O)CCCn2c(SCC#N)nc3ccccc3c2=O)cc1OC do in these assays?
Tau fibril FP: -2%; ALDH1A1 block: -6%; HPGD block: -6%; Tau fluor cs: -2%; Tau fibril ThT: -2%; NPSR antag: -10%[46.1 µM]

How did CCOc1ccc(NC(=O)C(=O)c2cc(C)n(-c3cc(C)cc(C)c3)c2C)cc1 do in these assays?
Tau fibril FP: -4%; Tau fluor cs: -4%; Tau fibril ThT: inconclusive

How did Cn1c(-c2ccccc2)c(/C=N/NC(=O)c2ccc(O)cc2)c2ccccc21 do in these assays?
Tau fibril FP: 2%; ALDH1A1 block: -15%; Tau fluor cs: 20µM*[quencher]; Tau fibril ThT: inconclusive; NPSR antag: 40%

Results for O=C(Nc1ccccc1C(=O)N1CCCCC1)c1nsc2ccccc12 ?
Tau fibril FP: -3%; Tau fluor cs: -12%; Tau fibril ThT: 0%
